Rows were chosen to be rich in hits. Some 4.1% of all compounds tested hit in one or more screens of this group.
Anthrax LF inh2 = anthrax lethal factor protease inhibition. P15917. multiplex microsphere protease cleavage assay, LF. 0.12% of 360,000 active. inhibition, % at 10 µM; note: plate controls were buffer without enzyme for full effect and enzyme alone for no effect
VHR inh abs = DUSP3 (human) phosphatase inhibition; P51452; inhibition, % at 13.3 µM; 0.52% of 290,000 active; AID 1654; recombinant VHR phosphatase, pNPP absorbance; in the data active = inhibition above about 50%
Target sequence (P51452 whole entry, looked up): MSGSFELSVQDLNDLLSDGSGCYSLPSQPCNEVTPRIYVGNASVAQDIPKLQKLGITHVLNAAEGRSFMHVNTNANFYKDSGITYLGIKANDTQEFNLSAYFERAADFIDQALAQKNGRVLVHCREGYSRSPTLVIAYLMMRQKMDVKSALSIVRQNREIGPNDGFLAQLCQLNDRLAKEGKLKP
Bead autofluor = counter-screen for toxin protease inhibitors: compound fluorescence. compound autofluorescence counterscreen, microsphere flow cytometry; active compounds read high. 3.1% of 360,000 active. fluorescence intensity (no concentration beside the values); in the data active = fluorescence intensity above about 16000; inconclusive = no clear call, values can overlap the other calls
MazF activator = activators of E. coli MazEF toxin-antitoxin RNase; activation, % at 20 µM; P0AE70; FAM/BHQ RNA-DNA oligo cleavage fluorescence, 5 h; AID 504720; 0.32% of 350,000 active; in the data active = activation above about 50%
Target sequence (P0AE70 whole entry, looked up): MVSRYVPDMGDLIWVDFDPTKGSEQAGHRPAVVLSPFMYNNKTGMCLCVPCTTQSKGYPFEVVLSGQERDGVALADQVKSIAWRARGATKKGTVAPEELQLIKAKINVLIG
BoNT A protease = BoNT A light chain protease inhibition; multiplex microsphere protease substrate cleavage, flow cytometry; inhibition, % at 10 µM; 0.17% of 360,000 active; AID 588499; note: plate controls were buffer without enzyme for full effect and enzyme alone for no effect
BoNT-F LC inh = inhibitors of Botulinum neurotoxin F light chain protease; 0.22% of 360,000 active; Multiplex microsphere protease cleavage assay, flow cytometry; inhibition, % at 10 µM; in the data active = inhibition above about 35%, passing the limit was not always enough; inconclusive = no clear call, values can overlap the other calls; note: plate controls were buffer without enzyme for full effect and enzyme alone for no effect
Starred values were filed as active, the others as inactive; u = inconclusive; x = not tested or not shown; + = active, no number. Cut-off read from the data, not from the text of the source, unless noted: active = inhibition above about 30%; inconclusive = no clear call, values can overlap the other calls; inactive = below that.

SMILES	Anthrax LF inh2	VHR inh abs	Bead autofluor	MazF activator	BoNT A protease	BoNT-F LC inh
CCOC(=O)c1ccc(N(CC2CO2)S(=O)(=O)c2ccc(C)cc2)cc1 (configuration not stated)	-3.9	x	3339	7.8	-0.4	-6.7
CCCNC(=O)C1(C)CCN(C(=O)c2ccc(OC(F)F)cc2)C1 (configuration not stated)	-1.3	x	2820	x	0.2	-0.4
CC(=O)CSc1nc(N)c(C#N)c(-c2cccs2)c1C#N	4.8	2.4	9364	3.7	0.5	1.9
Cn1c(O)c(N=NC(=O)CNC(=O)c2ccccc2)c2ccccc21	3.2	53.3*	3636	6.6	-5.8	0.3
CN1C(=O)c2ccccc2Sc2ccc(C(=O)N3CCC4(CC3)OCCO4)cc21	-4.0	27.1	19800*	1.1	2.8	2.0
COc1ccc(OCC(=O)N2CCN(C(=O)c3cccc4ccccc34)CC2)cc1	0.8	2.6	21547*	0.9	3.4	4.8
Cc1ccc(S(=O)(=O)NNC(=O)c2ccccc2O)cc1	0.8	-3.8	2084	0.1	2.7	39.1*
CCCC(=O)C1=C(O)C(C(=O)OC)C(C)(C)CC1=Nc1ccc(N)cc1 (configuration not stated)	-0.2	33.8	21083*	13.2	4.2	9.3
NC(=O)c1ccc(NC(=O)c2ccc(COc3ccc(F)cc3)o2)cc1	-1.2	x	5808	-8.9	-2.7	-11.3
C=CCn1c(SCC(=O)Nc2ccc(C(=O)OCC)cc2)nnc1-c1cccs1	1.9	-2.1	3726	5.7	-1.0	5.8
O=C(CSc1ccccn1)N1CCN(C(=O)CSc2ccccn2)CC1	-1.9	18.2	2411	4.5	-0.6	-4.7
Cc1cc(NC(=O)CCC(=O)N(Cc2ccc(F)cc2)C(C(=O)NC2CCCC2)c2ccco2)no1 (configuration not stated)	6.9	14.4	3484	3.7	0.5	3.0
Cc1ccc(-n2nnnc2SCn2nnc3ccccc3c2=O)cc1	-5.9	17.5	3416	-4.9	0.1	5.9
CCC(C)N1C(=O)/C(=C/c2c(NCCCOC(C)C)nc3c(C)cccn3c2=O)SC1=S (configuration not stated)	u	19.7	u	-276.0	u	u
CC(=O)C1=CCC(c2ccc(Cl)cc2)N(S(=O)(=O)c2ccccc2)C1 (configuration not stated)	4.7	x	5677	x	0.0	-7.9
CC(C)c1cc(C(N)=O)c(NC(=O)C2CCC2)s1	0.0	15.6	21955*	-10.0	0.7	4.0
N=c1n(CCN2CCCC2)c2ccccc2n1CC(O)c1ccco1 (configuration not stated)	1.0	3.6	21466*	6.6	4.5	3.6
O=S1(=O)CC(N2CC=CC2)CN1Cc1cn(Cc2ccc(F)cc2)nn1 (configuration not stated)	-6.7	x	5644	x	1.0	6.6
CCOC(=O)N1CCC(NC(=O)c2cc(C)c3c(C)nn(-c4ccccc4)c3n2)CC1	-7.7	18.8	19067*	4.4	3.7	6.8
Cc1ccc(/C=N/Nc2ccc3c(C(F)(F)F)cc(C(F)(F)F)nc3n2)cc1	-0.9	32.3	2729	284.5*	-0.5	-9.7
Cc1cc(/C=C2\NC(=S)N(C)C2=O)ccc1N1CCCC1	4.7	39.8	6349	213.9*	4.7	8.6
COc1ccc(CNC(=O)C2CC(c3cccc(OC)c3)=NO2)cc1 (configuration not stated)	-8.9	10.5	19613*	-6.8	9.0	8.7
CC(C)C(NC(=O)c1cccs1)c1nnc(SCC(=O)Nc2nccs2)n1C (configuration not stated)	-4.0	2.3	21406*	3.5	4.1	5.4
O=C(Nc1cccc(-c2cn3cccnc3n2)c1)c1ccc(Br)o1	-4.3	20.8	22911*	-5.1	u	1.1
COC(=O)C1=CN(c2ccc(OC)cc2)C=C(C(=O)OC)C1c1ccc(C)c([N+](=O)[O-])c1	-0.3	-4.8	1987	1.9	0.6	-3.2
SMILES	Anthrax LF inh2	VHR inh abs	Bead autofluor	MazF activator	BoNT A protease	BoNT-F LC inh
COc1ccc(-c2ccc(C3C(C#N)=C(N)Oc4n[nH]c(C)c43)o2)cc1 (configuration not stated)	-0.7	3.8	21391*	6.0	u	-3.9
COc1ccccc1N1CCN(C(=O)CCC(=O)N2CCN(c3ccccc3OC)CC2)CC1	9.8	1.3	4057	-1.2	-1.6	-31.9
CCOC(=O)c1c(C)c(C(=O)Nc2ccccc2)c(C)n1CC	-0.1	-7.3	9794	9.8	-0.5	8.4
COc1ccc(OC)c(C2C(C#N)=C(N)Oc3c2c(C)nn3-c2cccc(Cl)c2)c1 (configuration not stated)	-0.2	-0.2	20225*	-5.5	u	3.8
COc1ccc(-c2cnnc(N/N=C/c3ccc(O)c(OC)c3)n2)cc1	-3.6	34.2	1999	16.3	0.3	2.6
COc1ccc(C)cc1N(CC(=O)N1CCCC1)S(C)(=O)=O	-9.5	20.7	3853	2.2	-1.2	4.6
O=C(Nc1cc(F)cc(F)c1)c1ccc(NCCc2ccccc2)c([N+](=O)[O-])c1	1.3	29.3	10118	551.6*	-0.8	4.9
COc1cccc(NC(=O)CCC2CCN(Cc3nccs3)CC2)c1	2.4	52.2*	u	-6.8	-3.3	-2.5
COC(=O)c1ccccc1NS(=O)(=O)c1ccc2c(c1)oc(=O)n2C	-11.5	51.7*	3863	5.8	-2.8	u
CN(CC(=O)Nc1ccc(F)c(F)c1F)C(=O)Cc1ccc2c(c1)OCCO2	-0.3	19.2	6064	-1.5	-3.4	-2.9
COc1ccc(/C(N)=N/OC(=O)c2cc(-c3ccccc3)nc3ccccc23)cc1	-3.8	10.6	19686*	3.4	2.3	-1.4
Cc1ccccc1-n1c(SCc2c(C)noc2C)nnc1-c1ccncc1	u	-4.9	u	2.2	u	12.4
C=C(C)CN1C(=O)C(C)SC1=NN=C1SCC(=O)N1C (configuration not stated)	1.9	x	2910	-17.5	-0.4	0.9
O=C1CN(C(=O)/C=C/c2ccc(Br)cc2)CCN1	-0.5	17.2	3029	3.1	1.3	11.3
Cc1ccc(C2=N/C(=C/c3cccs3)C(=O)N2Nc2ccccc2)cc1	58.4*	6.2	6977	2.0	80.1*	42.9*
C=CCn1c(=O)/c(=C/c2cc(OC)c(OC)c(OC)c2)s/c1=C(/C#N)c1nc2ccccc2n1C	60.9*	4.9	2299	+	112.3*	58.3*
COc1cc(CNCc2ccccn2)ccc1OCC(N)=O	0.5	6.0	6786	1.1	0.1	2.7
Cc1nn(-c2ccccc2)c(C)c1/C=N/NC(=O)c1cc(-c2cccs2)[nH]n1	-5.1	-1.6	1994	0.3	0.1	-9.1
Cc1cc2cc3c(cc2nc1SCC(=O)O)OCCO3	-7.2	22.2	9164	6.8	-2.1	-22.2
O=C(Nc1nncs1)c1cccc(S(=O)(=O)N2CCCC2)c1	8.8	-1.3	6770	1.5	0.1	-3.5
CC1(C(=O)NC(=S)N(Cc2ccccc2)c2ccccn2)CC1(Cl)Cl (configuration not stated)	-0.5	4.4	2700	-5.1	-0.7	-12.9
Cc1ccccc1S(=O)(=O)Cc1ccc(C(=O)NCCCN2CCC(C)CC2)o1	-1.1	56.8*	5730	6.0	-0.4	-2.5
